TGFb SMAD3 inh: inhibitors of TGF-b signaling | actives 1.2% (n = 410,000) | AID 588855 | HepG2 CAGA-GFP TGF-b/SMAD3 reporter, GFP fluorescence, 18 h; TGF-beta stimulated, 500 pg/mL final | Potency, µM (titrated, usually from 46.1 µM), without a hit: top-dose activity, negative = inhibition, hits mostly inhibitors; also: % is scaled to controls: 0 for no effect and ±100 for the full control effect; nearly all actives have a fitted effect of over 65% in size
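HEPG2 CAGA-GFP cells (1000/well, DMEM with 1% FBS) were pre-incubated 2 h at 37 degrees C, given compound by pin tool, then stimulated with TGF-beta at 500 pg/mL final for 18 h before per-cell GFP fluorescence imaging.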
A549 tox: A549 cytotoxicity, counter-screen for Nrf2 inhibitors; A549 ARE-Fluc cells, CellTiter-Fluor viability, 18-24 h; AID 504648; Potency, µM (top dose mostly 46 µM), for inactives: at the highest dose activity change, negative = cytotoxicity, most hits filed as inhibitors; actives 0.16% (n = 390,000); also: % is scaled to controls: 0 for no effect and ±100 for the full control effect
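Cytotoxicity counterscreen: CellTiter-Fluor fluorescence was measured in A549 ARE_Fluc cells after 18-24 h of compound exposure in a concentration series. The subsequent BugLite luminescent read reports ARE-luciferase activity.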
Nrf2 inh: Nrf2 pathway inhibition. AID 504444. actives 2.1% (n = 360,000). Potency, µM (highest dose often 46 µM), without a hit: at the highest dose activity change, negative = inhibition, hits mostly inhibitors. A549 ARE-Fluc reporter, luciferase luminescence, 18-24 h; also: % is scaled to controls: 0 for no effect and ±100 for the full control effect; nearly all actives have a fitted effect of over 60% in size
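A549 ARE_Fluc cells, 5000/well, 5% FBS OPTI-MEM; compounds in dose-response, 18-24 h at 37 °C/5% CO2; CellTiter-Fluor viability read (Ex 405/Em 525), then BugLite luciferase luminescence = Nrf2 activity.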
Nrf2 activator: Nrf2 pathway activation; actives 0.31% (n = 410,000); AREc32 ARE-luciferase reporter (MCF7-derived line), luminescence, 24 h; Potency, µM (series often up to 46.1 µM), for the others: at the highest dose activation, usual class: activators; AID 624171; also: % of control where 0% means no effect; nearly all actives have a fitted effect of over 65% in size
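ARE activation measured as luciferase luminescence (Steady-Glo, 30 min RT) in AREc32_Fluc cells after 24 hr compound exposure at 37 deg C, 5% CO2; cells seeded overnight at 1000/well in OPTI-MEM, 5% FBS.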
HepG2 viability: kills HepG2 cells in TGF-b inhibitor counter-screen; HepG2 CAGA-GFP viability, ATP luminescence, 18 h; Potency, µM (top dose mostly 46.1 µM), for inactives: top-dose activity change, negative = cytotoxicity, most hits filed as cytotoxic; actives 0.76% (n = 410,000); AID 588856
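CellTiter-Glo luminescence gave cytotoxicity after 18 hours at 37 degrees C. The cells were HepG2 CAGA-GFP in 1% FBS DMEM, stimulated with 500 pg/mL TGF-beta after compound addition. %Activity was normalised to no-cell wells (complete cell-killing) and DMSO (no toxicity), and curves were fitted and classified.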
* marks the source's active call; other numbers are inactive results; ? = inconclusive; · = not tested or not shown; [ ] = dose if it differs, or a comment. Only some compounds are listed: those with a hit (about 3.6% of all), similar ones and a draw of the others. Calls follow the shape of the dose curve; as a rule, active = well fitted curve in the direction sought with a large enough effect; inconclusive = small, poorly fitted or top-dose-only effect, or another doubt; inactive = no such curve, though single readings can be large; an effect the other way counts as inactive or inconclusive. Potency is read from the fitted curve at half-maximal effect.

SMILES | TGFb SMAD3 inh | A549 tox | Nrf2 inh | Nrf2 activator | HepG2 viability
Cc1c(N=C2NC(=O)/C(=C/c3ccc(O)cc3)S2)c(=O)n(-c2ccccc2)n1C | 0% | 0% | 7% | 6% | 10µM*
O=C(NCC(c1cccnc1)N1CCN(c2ccc(F)cc2)CC1)c1ccccc1 (centres undefined) | -9% | -2% | -6% | 0% | 3%
O=C(C1CCCCC1)N(Cc1cccnc1)c1nc2c(F)cc(F)cc2s1 | 22µM* | 0% | · | -1% | -36%
O=[N+]([O-])c1ccc(O)c(/C=N/Nc2nn[nH]n2)c1 | 4% | -5% | -5% | 2% | -5%
O=C1c2ccccc2NC(c2ccc(Br)s2)N1O (centres undefined) | -4% | -17% | 18µM* | 6% | -4%
O=C1C(=O)c2ccccc2C(O)=C1CCCCl | 2.5µM* | 1% | -6% | -6% | 2µM*
O=C(/C=C/c1ccc(Cl)cc1)NC(=S)Nc1ccc(N2CCOCC2)c(Cl)c1 | 8% | -12% | 16µM* | -1% | -13%
O=C(CNC(=O)c1cc(=O)[nH]c2ccc(S(=O)(=O)N3CCOCC3)cc12)Nc1ccc(F)c(F)c1 | -2% | 3% | ? | 0% | 8%
CC(=O)NCCNC(=O)c1ccc(-n2c(C)ccc2C)cc1 | -11% | 5% | 0% | 17% | -26%
Cc1ccc(C)c(S(=O)(=O)Nc2cc(SCC(=O)O)c(O)c3ccccc23)c1 | -46% | -4% | -11% | 0% | -99%
CNc1nc2cc([N+](=O)[O-])c([N+](=O)[O-])cc2nc1NC | 7.1µM* | ? | ? | 10% | -3%
O=C(NCc1cccc(Cl)c1)c1ccc(S(=O)(=O)Nc2cccc(C(F)(F)F)c2)cc1 | ? | 1% | ? | 5% | 10µM*
O=C(CSc1n[nH]c(-c2ccccc2)n1)Nc1ncccn1 | -16% | 0% | 21% | 4% | 5%
COc1ccccc1OCCNS(=O)(=O)c1ccc2oc3ccccc3c2c1 | ? | -5% | ? | 2% | -14%
CCCCCCn1c2c(c(=N)c3c1CCC3)CCC2 | ? | -6% | 15µM* | 4% | -8%
CC1=NN(c2ccc([N+](=O)[O-])cc2)C(=O)/C1=C\N(C)C | 0% | -9% | 28% | 2% | 4.5µM*
CC1(Cc2ccccc2C#N)C(=O)Nc2ccc(OC(F)(F)F)cc21 (centres undefined) | -16% | · | · | 0% | -24%
Nc1nc(CSC(=S)N2CCN(c3ccccc3)CC2)nc(Nc2ccc(F)cc2)n1 | -17% | -3% | 21µM* | 4% | 4%
O=C(Nc1cccc(S(=O)(=O)N2CCCCC2)c1)c1cc2ccccc2o1 | ? | -12% | 23µM* | 2% | -3%
NC(=O)CSc1nc2ccccc2c(=O)n1Cc1ccco1 | -2% | 2% | · | -1% | 1%
C=CCN(CC=C)C(=S)NC(=O)c1ccc(OC)cc1 | -2% | 4% | 1% | 9% | -26%
COc1ccccc1/C=N/NC(=O)CCSc1ccccc1 | -12% | -2% | 0% | 3% | -4%
CCN(CC)C(=O)COC(=O)c1cc(-c2ccc(OC)cc2)nc2ccccc12 | -4% | -23% | 23µM* | 3% | -38%
CCOc1ccc2[nH]c3c(N4CCc5ccccc5C4)ncnc3c2c1 | ? | -26% | ? | 0% | -80%
COC(=O)c1c(NC(=O)/C=C/C(=O)O)sc(C)c1-c1ccc(C(C)C)cc1 | ? | 2% | ? | 10µM* | -97%
SMILES | TGFb SMAD3 inh | A549 tox | Nrf2 inh | Nrf2 activator | HepG2 viability
COc1cccc(CN(C)C(=O)C2CCN(S(=O)(=O)c3cccs3)CC2)c1OC | -11% | 0% | -6% | 0% | -15%
O=C(NC(=S)Nc1ccccc1N1CCCC1)c1ccco1 | 0% | 2% | 4% | 14µM* | -31%
O=C1CN(C(=O)COC(=O)/C=C/c2ccco2)c2ccccc2N1 | -5% | 1% | 0% | 13µM* | -2%
Cc1ccc(-n2cc(CN3CCC(CO)(Cc4cccc(C(F)(F)F)c4)CC3)cn2)cc1 | ? | -14% | ? | -3% | 11µM*
CCCn1c(N)c(C(=O)CSc2nnc(Cc3cccs3)n2C2CC2)c(=O)n(C)c1=O | -15% | -4% | 12µM* | 3% | -19%
O=C1NC(c2ccccc2Br)=N/C1=C\c1ccco1 | -18% | -6% | 17% | 5.6µM* | -6%
CC(C)OCCCNc1ncnc2c1[nH]c1ccccc12 | -31% | -22% | 12µM* | 3% | -28%
Cc1nc2ccccc2n1CCOc1ccccc1 | -21% | -3% | 15µM* | 0% | 1%
CN(C(=O)CSc1nc2ccc(NC(=O)c3ccccc3F)cc2s1)c1ccccc1 | ? | ? | ? | -1% | -29%
CCCCCCCCCCN(CCCCCCCCCC)c1ccccc1 | -5% | · | · | · | -26%
Cc1cc2c(=O)n(C)c(SCC(=O)Nc3cccc(O)c3)nc2s1 | 2% | 5% | 8% | 9% | -10%
COc1ccccc1CCNC(=O)CCSc1nc(-c2ccco2)cc(C(F)(F)F)n1 | ? | -19% | 18µM* | -1% | -26%
COc1ccc(CNC(=O)CSc2nnnn2C)cc1OC | 2% | 0% | -2% | -1% | -6%
Cc1ccc(Cn2ccc(NC(=O)c3noc4c3CCc3ccccc3-4)n2)cc1 | 0% | -2% | ? | 0% | 4%
CCOC(=O)c1c(NC(C)=O)sc2c1CCC(C=O)=C2Sc1ccccc1 | ? | ? | 21µM* | ? | -46%
C[C@@H]1C(=O)N(S(=O)(=O)c2ccc([N+](=O)[O-])cc2)[C@H]1c1ccccc1 | 2% | 5% | 0% | · | 6%
Cc1cccc(NC(=S)N(CCN2CCOCC2)Cc2ccccc2F)c1 | -1% | -2% | ? | 0% | -6%
Cc1nc2c(c(=O)n1CCC1=CCCCC1)c1nc3ccccc3nc1n2/N=C/c1ccccc1 | 20% | · | ? | 1% | 0%
O=c1[nH]nc(CNc2ccc(O)cc2)c2ccccc12 | ? | -3% | ? | -1% | 10µM*
CC(C)(C)c1cc(NCc2ccccn2)n2ncc(-c3ccccc3)c2n1 | 14µM* | -18% | ? | 5% | -32%
Cc1ccc(S(=O)(=O)NCc2ccc(N3CCN(C(=O)OC(C)(C)C)CC3)cc2)cc1 | 0% | -10% | 26µM* | 0% | -10%
CCCc1nc2ccccc2c(C(=O)OCC(=O)Nc2ccc(S(=O)(=O)N3CCOCC3)cc2)c1CC | ? | ? | 23µM* | 0% | -4%
Cc1ccc(-n2c(SCc3nc(-c4ccc(Cl)cc4)no3)nnc2-c2ccncc2)cc1 | ? | -24% | 23µM* | 5% | -54%
